Measured values published in PubChem BioAssay (EPA / NIEHS).
Where “and” joins values, the source holds several entries; their conditions need not be identical. Identical values can stand only once. Records with an inconclusive call do not appear. Calls of active or inactive are those of the source. Rule for the calls, unless noted: active = hit-call score of the fitted dose curve at least 0.9, where 1 is the maximum; inactive = score below 0.9.

Tests used:
[1] = CCTE_Shafer_MEA_acute_burst_percentage_std: CCTE's Neural Acute Assay for Standard Deviation of Burst Percentage, Shafer Lab (AID 2284018);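 note: fitted in the negative direction so actives lower burst percentage SD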
Procedure, shortened: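 Value is percent change from baseline in the across-electrode SD of spikes-in-bursts percentage, wells with >/= 10 active electrodes. Acute 40-min exposure to 0.03-40 uM on DIV 13 or 15 rat cortical cultures, recorded at 37 C after 40-min baseline.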

[2] = CCTE_Shafer_MEA_acute_per_network_burst_spike_number_mean: CCTE's Neural Acute Assay for Average Number of Spikes in a Network Burst, Shafer Lab (AID 2284019);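 for AC50: curve fitted for loss of signal so actives reduce spikes per network burst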
Procedure, shortened: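 Percent change from baseline in mean spikes per network burst, spikes detected at 8x rms noise. Each compound at 0.03-40 uM in at least three wells of rat cortical cultures, recorded 40 min before and 40 min during exposure.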

[3] = CCTE_Shafer_MEA_acute_per_network_burst_spike_number_std: CCTE's Neural Acute Assay for Standard Deviation of Number of Spikes in a Network Burst, Shafer Lab (AID 2284020);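 note: fitted for decrease in spike-number SD versus DMSO so actives lower it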
Procedure, shortened: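 Endpoint: percent change from 40 min baseline in standard deviation of spikes per network burst, after 40 min compound exposure (0.03-40 uM, 37 C). Cortical rat neurons on MEA at DIV 13 or 15; spikes detected at 8x rms noise, 300-5000 Hz band-pass.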

[4] = CCTE_Shafer_MEA_acute_per_network_burst_electrodes_number_mean: CCTE's Neural Acute Assay for Mean Number of Electrodes in a Network Burst, Shafer Lab (AID 2284021);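 note: curves fitted for decreases only so hits reduce electrodes per burst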
Procedure, shortened: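 Percent change from baseline was computed as mean electrode count per network burst, comparing 40 min recordings before and during compound (0.03-40 uM) exposure. Cultures were rat cortical neurons at DIV 13 or 15, recorded on MEAs at 37 C with an adaptive 8x rms threshold.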

[5] = CCTE_Shafer_MEA_acute_network_burst_percentage: CCTE's Neural Acute Assay for Percentage of Network Bursts, Shafer Lab (AID 2284022);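 note: curves fitted for loss so actives lower network burst percentage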
Procedure, shortened: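 Network burst percentage (spikes in network bursts divided by total spikes) recorded at 37 C over 40 min baseline and 40 min after compound, 0.03-40 uM, in rat cortical cultures at DIV 13 or 15. Analysed as percent change from baseline versus DMSO.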

[6] = CCTE_Shafer_MEA_acute_cross_correlation_area: CCTE's Neural Acute Assay for Area of Cross Correlation, Shafer Lab (AID 2284024);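 note: area under pooled inter-electrode spike cross-correlation near zero lag as percent change from own baseline; curves fitted for loss of cross-correlation area so actives lower synchrony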
Procedure, shortened: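 Percent change in well-wide cross-correlation area (window around zero lag) between 40 min baseline and 40 min post-compound recordings, 37 C; rat cortical cultures on MEA at DIV 13 or 15, dosed 0.03-40 uM, wells needing >/= 10 active electrodes.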

[7] = CCTE_Shafer_MEA_acute_cross_correlation_HWHM: CCTE's Neural Acute Assay for Cross Correlation at Half Width at Half Maximum, Shafer Lab (AID 2284026);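 note: percent change per well from pre-dose baseline in spike cross-correlogram half width; hits are a decrease in cross-correlogram half width relative to DMSO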
Procedure, shortened: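 Per-well percent change in cross-correlogram half width at half maximum, derived from 40-min recordings before and after compound (0.03-40 uM) at 37 C. Cultures were rat cortical neurons, DIV 13 or 15, with adaptive spike detection at 8x rms.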

[8] = CCTE_Shafer_MEA_acute_synchrony_index: CCTE's Neural Acute Assay for Synchrony, Shafer Lab (AID 2284027);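 note: network synchrony index of spontaneous spiking in primary rat cortical neurons on MEAs; fitted for loss of signal so actives lower synchrony relative to DMSO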
Procedure, shortened: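 The synchrony index is taken as percent change per well between a 40 min baseline and a 40 min recording with compound (0.03–40 uM), at 37C. Rat cortical cultures on multiwell MEAs at DIV 13 or 15, spike threshold 8× rms noise.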

[9] = CCTE_Shafer_MEA_dev_firing_rate_mean: CCTE's Neural Network Formation Assay for Mean Firing Rate, Shafer Lab (AID 2284031);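 note: AUC of well mean spike rate recorded on DIV 5 7 9 and 12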;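 for AC50: curve fitted for loss of firing so AC50 reflects decreased mean firing rate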
Procedure, shortened: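 Spike frequency (spikes/recording length, averaged over active electrodes) was recorded on days 5, 7, 9 and 12 and collapsed to AUC; rat cortical cultures received compound continuously over 12 days of network development.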

[10] = target: Estrogen receptor (Homo sapiens) (UniProt P03372); experiment: CCTE_Deisenroth_AIME_384WELL_LUC_Active: CCTE's 384-well Estrogen Receptor Transactivation Assay with AIME metabolic competence (ERTA luciferase; metabolism positive), Deisenroth Lab (AID 2284030; active = hit-call score of the fitted dose curve at least 0.9, where 1 is the maximum)
Estrogen receptor (Homo sapiens), sequence (P03372 whole entry, looked up): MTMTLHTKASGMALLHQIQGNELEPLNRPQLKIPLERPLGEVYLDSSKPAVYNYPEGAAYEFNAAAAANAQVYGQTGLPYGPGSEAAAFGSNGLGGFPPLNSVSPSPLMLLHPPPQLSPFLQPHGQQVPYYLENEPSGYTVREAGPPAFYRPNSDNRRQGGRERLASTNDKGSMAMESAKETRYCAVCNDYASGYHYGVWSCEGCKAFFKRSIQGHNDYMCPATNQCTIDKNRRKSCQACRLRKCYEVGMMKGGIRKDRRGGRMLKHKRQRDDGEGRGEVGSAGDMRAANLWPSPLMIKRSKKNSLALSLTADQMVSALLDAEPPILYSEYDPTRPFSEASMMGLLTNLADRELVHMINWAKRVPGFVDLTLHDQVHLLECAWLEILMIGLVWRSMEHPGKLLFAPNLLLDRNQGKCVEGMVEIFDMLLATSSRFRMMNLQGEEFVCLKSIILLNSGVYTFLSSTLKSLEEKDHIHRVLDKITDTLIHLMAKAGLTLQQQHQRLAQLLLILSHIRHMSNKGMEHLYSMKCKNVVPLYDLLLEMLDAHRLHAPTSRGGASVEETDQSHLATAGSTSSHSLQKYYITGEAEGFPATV
Procedure, shortened: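 VM7Luc4E2 breast cells were given, for 24 hours, medium pre-incubated for 2 hours with parent chemical (0.002-200 uM, 10 concentrations) and alginate-encapsulated phenobarbital/beta-naphthoflavone-induced rat hepatic S9. Luciferase gain of signal was fitted against 17beta-estradiol; n=4 or more.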

Measured: AC50

O=CN1CCOCC1
not listed: [9] | [10]
inactive: all other assays above

COCCc1ccc(OCC(O)CNC(C)C)cc1 (centres undefined)
not listed: [10]
inactive: all other assays above

CC(C)CCCCCCc1ccc(OCCOCCO)cc1
inactive: [10]

CCCCCCCCCCCC(=O)OCC(O)CO (centres undefined)
inactive: [10]

CC1(C)CCC[C@]2(C)[C@H]3CCO[C@]3(C)CC[C@@H]12
not listed: [9] | [10]
inactive: all other assays above

CC(CN=Cc1ccccc1O)N=Cc1ccccc1O (centres undefined)
active: [2] 15000 nM | [7] 15000 nM
not listed: [9] | [10]
inactive: all other assays above

CN(C)C(=S)SC(=S)N(C)C
active: [5] 3390 nM
not listed: [9] | [10]
inactive: all other assays above

COCCOCCOCCO
inactive: [9]

CCCCCCC(CO)CCCC (centres undefined)
active: [2] 50.9 nM | [4] 77.4 nM | [7] 4380 nM | [8] 4680 nM
inactive: [1] | [3] | [5] | [6]

C=CC(C)(O)CCC=C(C)C (centres undefined)
active: [5] 3 nM
not listed: [9] | [10]
inactive: all other assays above

CS(=O)(=O)OCCCCOS(C)(=O)=O
inactive: [10] | [9]

CN(C)CCOC(C)(c1ccccc1)c1ccccn1 (centres undefined)
inactive: [9]

FC(F)(F)COCC(F)(F)F
inactive: [9]

CCOC(=O)C(C#N)=C(c1ccccc1)c1ccccc1
not listed: [9] | [10]
inactive: all other assays above

O=C(Nc1ccc2c(O)c(N=Nc3ccc(N=Nc4ccc(S(=O)(=O)O)cc4)cc3)c(S(=O)(=O)O)cc2c1)c1ccccc1
active: [8] 15000 nM
not listed: [9] | [10]
inactive: all other assays above

Oc1c(Cl)cc(Cl)c(Cl)c1Cc1c(O)c(Cl)cc(Cl)c1Cl
inactive: [1] | [2] | [7]
active: [3] 153 nM | [4] 540 nM | [5] 454 nM | [6] 127 nM | [8] 203 nM | [9] 894 nM and 1.28 µM
